This is a sample that favours compounds with a hit; in the whole collection about 5.3% have one here.
TDP1 inh: blocks human tyrosyl-DNA phosphodiesterase 1 | recombinant TDP1, AlphaScreen DNA substrate cleavage | Q9NUW8 | 350,000 compounds, 0.28% hits | Potency, µM (titrated, usually from 130 µM), hits mostly inhibitors; also: nearly all actives have a fitted effect of over 40% in size
Target sequence (Q9NUW8 whole entry, looked up): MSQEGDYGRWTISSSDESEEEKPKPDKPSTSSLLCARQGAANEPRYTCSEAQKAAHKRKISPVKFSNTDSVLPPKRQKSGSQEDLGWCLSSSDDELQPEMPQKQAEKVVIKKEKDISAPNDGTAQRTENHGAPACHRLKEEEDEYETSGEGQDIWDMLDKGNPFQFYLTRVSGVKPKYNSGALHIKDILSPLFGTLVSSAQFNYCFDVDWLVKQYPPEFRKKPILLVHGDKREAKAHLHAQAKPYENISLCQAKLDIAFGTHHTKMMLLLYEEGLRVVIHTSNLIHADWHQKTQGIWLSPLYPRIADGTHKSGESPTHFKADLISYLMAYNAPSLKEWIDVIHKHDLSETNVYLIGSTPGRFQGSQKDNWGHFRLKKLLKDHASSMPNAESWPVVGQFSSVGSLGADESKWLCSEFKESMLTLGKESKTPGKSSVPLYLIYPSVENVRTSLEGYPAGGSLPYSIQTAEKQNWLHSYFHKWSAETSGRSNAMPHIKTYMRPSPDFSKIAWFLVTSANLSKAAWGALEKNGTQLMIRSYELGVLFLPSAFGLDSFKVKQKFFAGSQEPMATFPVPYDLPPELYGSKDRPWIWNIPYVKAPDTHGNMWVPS
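Signal: AlphaScreen proximity between streptavidin donor and anti-FITC acceptor beads on intact substrate. Reaction: Tdp1 1 nM, substrate 15 nM final, 5 min RT after 15 min compound preincubation.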
HP1b chromo inh: HP1-beta chromodomain-methylated histone interaction inhibition. Potency, µM (highest dose often 114 µM), usual class: inhibitors. AID 540317. AlphaScreen HP1-beta / biotin-H3K9me3 peptide binding. 390,000 compounds, 0.56% hits. P83916; also: nearly all actives have a fitted effect of over 70% in size
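Compound inhibition of the preformed complex between 50 nM HP1-beta and 50 nM biotinylated H3K9me3 peptide was read by AlphaScreen. Buffer was PBS pH 7.4 with 0.01% Tween-20. Incubations ran 30 min at room temperature, with 10 ug/mL donor/acceptor beads.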
Six1-Eya2 inh: inhibitors of human Six1/Eya2 interaction. activity change, % (no concentration beside the values). AlphaScreen GST-Six1/His-Eya2 binding, biochemical; active compounds read low. 360,000 compounds, 0.56% hits. Q15475+O00167; in the data active = activity change below about -65%; inconclusive = mostly about -30% to -63%
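Homogeneous AlphaScreen proximity assay pairing GST-Six1 with His-tagged Eya2 (added as 5X mix: 250 nM and 500 nM) in 50 mM Tris pH 8.0, 300 mM NaCl, 1 mM TCEP. Glutathione donor and nickel acceptor beads; 1 h, 37 °C, dark.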
BAZ2B block: blocks human BAZ2B; Q9UIF8; AlphaScreen BAZ2B-H3K14Ac peptide displacement; Potency, µM (titrated, usually from 114 µM), actives largely listed as inhibitors; 360,000 compounds, 4.4% hits; AID 504333; also: nearly all actives have a fitted effect of over 60% in size
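Complex of BAZ2B and biotin-H3K14Ac (50 nM apiece) forms over 30 min at RT, then faces library compounds up to 110 uM for another 30 min; AlphaScreen beads added, 20 min dark incubation, luminescence read.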
CtBP-E1A inh: blocks the CtBP interaction with E1A; AlphaScreen GST-E1A/His-CtBP binding, 1536-well; active compounds read low; activity change, % (no concentration beside the values); 340,000 compounds, 0.49% hits; in the data active = activity change below about -65%; inconclusive = mostly about -30% to -63%
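Homogeneous bead-based format: GST-tagged E1A captured on glutathione donor beads, His-tagged CtBP on nickel acceptor beads; compounds precede bead addition by 2 h at 37 °C.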
JMJD2A Tudor inh: inhibitors of human JMJD2A Tudor domain; O75164; 390,000 compounds, 4.4% hits; AlphaScreen JMJD2A-Tudor / H3K4me3 peptide binding; Potency, µM (top dose mostly 114 µM), usual class: inhibitors; also: nearly all actives have a fitted effect of over 50% in size
Hits are given with their value; – = inactive; ? = inconclusive; · = not tested or not shown; [ ] = dose if it differs, or a comment. Unless noted, calls follow the shape of the dose curve; as a rule, active = well fitted inhibition curve with a large enough effect; inconclusive = small, poorly fitted or top-dose-only effect; inactive = no such curve, though single readings can be large or run the other way.

SMILES | TDP1 inh | HP1b chromo inh | Six1-Eya2 inh | BAZ2B block | CtBP-E1A inh | JMJD2A Tudor inh
O=C(Nc1nc(Nc2cc(F)cc(F)c2)nc(NC2CCCC2)n1)OCc1ccccc1 | – | · | · | · | · | –
COc1ccc(N=C2S/C(=C\c3ccc(OC(C)C(=O)O)c(OC)c3)C(=O)N2CCc2c[nH]c3ccccc23)cc1 (stereo unspecified) | – | ? | – | 22µM | – | 40µM
OC(CNCC(c1ccc(Cl)cc1Cl)c1c[nH]c2ccccc12)c1ccccc1 (stereo unspecified) | – | ? | – | ? | – | 35µM
O=C(N/N=C\c1ccccc1O)c1ccccc1O | 32µM | · | · | · | · | ·
COCCSc1nc2c([nH]c3ccccc32)c(=O)n1-c1ccc(OC)c(OC)c1 | – | – | · | – | · | –
CCN(CCN(C)C)C(=O)Cn1ncc2c([nH]c3ccc(C)cc32)c1=O | – | – | · | – | · | –
COCCCNC(=O)c1sc2nc(C)c(C(=O)Nc3ccc(C)cc3C)c(-c3ccccc3Cl)c2c1N | – | – | · | – | · | –
COc1ccc(NC(=O)CSc2nc(-c3ccco3)nc3cc(=O)[nH]n23)cc1Cl | 50µM | – | – | 79µM | – | 45µM
Cc1cc(C(=O)OCC(=O)c2ccc(Cl)c([N+](=O)[O-])c2)c2cccc(C)c2n1 | – | – | – | ? | – | 22.4µM
CC(=O)C(C(C)=O)C(NC(=O)c1cccnc1)(C(F)(F)F)C(F)(F)F | – | – | – | – | – | 3.5µM
NC1(C(=O)O)CSSC1 | · | ? | -88 | · | – | 89µM
COc1ccc(-c2cc(C(F)(F)F)n3nc(-c4ccc(Cl)cc4)cc3n2)cc1OC | – | – | · | – | · | –
O=C(C1CCN(Cc2ccccc2O)CC1)N1CCN(Cc2ccc3c(c2)OCO3)CC1 | – | ? | – | ? | – | 2.8µM
COc1ccc(NC(=O)C(=O)NCC(c2ccc3c(c2)OCO3)N2CCN(C)CC2)cc1 (stereo unspecified) | – | – | · | – | · | –
CC(=O)c1ccc(OCCOc2ccc(Cl)c3cccnc23)cc1 | – | – | – | – | – | –
CC(=O)c1ccc(NC(=O)CNCC(c2ccccc2)N(C)C)cc1 (stereo unspecified) | – | – | – | – | – | 2.82µM
COc1ccc(NC(=O)CSc2ccc3nc(-c4ccccc4)cn3n2)c(OC)c1 | – | – | · | – | · | –
CCc1ccc(CN2CCc3nc(N4CCN(CC)CC4)ncc3C2)cc1 | – | – | · | 56µM | · | ?
COc1ccc(OC)c2[nH]c(C(=O)N/N=C/c3ccccc3O)cc12 | · | – | -73.7 | – | · | –
COc1ccc(CC(=O)N/N=C/c2cccn2-c2ccc([N+](=O)[O-])cc2)cc1OC | – | ? | – | 40µM | – | 45µM
O=C(N/N=C/c1cc(Br)ccc1O)c1cccc(N2CCCC2=O)c1 | – | – | -78 | – | -67 | –
O=Cc1ccc(-c2cccc(C(=O)O)c2)o1 | 45µM | – | – | ? | – | –
CSc1nnc(C)c(/C=C/Nc2ccc(Cl)cc2)n1 | – | – | -71 | – | ? | –
Cc1ccc(Cl)cc1NS(=O)(=O)c1ccc(N2CCCCS2(=O)=O)cc1 | – | – | · | – | · | –
CCCCOc1cccc(C(=O)Nc2cc(NC(=O)c3ccco3)ccc2OC)c1 | – | – | · | – | · | –
SMILES | TDP1 inh | HP1b chromo inh | Six1-Eya2 inh | BAZ2B block | CtBP-E1A inh | JMJD2A Tudor inh
COc1cc2c(cc1OC)/C(=C/C(=O)c1ccccc1F)NCC2 | · | ? | – | ? | – | ?
Cc1ccc(C(=O)Oc2ccccc2N2C(=O)C3CCC(C)CC3C2=O)cc1 (stereo unspecified) | – | – | – | – | – | –
COc1ccccc1C=NN=Cc1ccccc1OC | · | – | – | · | – | ?
Cc1ccc(O)c(N=Nc2nccs2)c1 | – | ? | -71 | 10µM | ? | 35µM
CCOc1ccc(-c2nnc(-c3ccncc3)o2)cc1 | – | ? | – | – | – | 50µM
COc1ccc(CN(C)S(=O)(=O)c2c(C)noc2C)cc1OC | – | – | – | – | – | –
O=S(=O)(Nc1nc2c(s1)CCCC2)c1ccc2ccccc2c1 | – | – | – | ? | – | ?
COc1ccc(C(F)(F)F)cc1NC(=O)C(OC(=O)CNC(=O)c1ccccc1)c1ccccc1 (stereo unspecified) | – | · | · | · | · | –
Cn1c2c(c(=O)c3ccccc31)C[C@@H](O)C(C)(C)O2 | – | · | · | · | · | ·
CC1(C)CC(NC(=S)NCc2ccc3c(c2)OCO3)CC(C)(C)N1 | – | · | · | 56µM | · | ·
CCN(CC)c1ccc(N=Nc2nn(C)c(C)c2[N+](=O)[O-])cc1 | – | 14.1µM | -66.9 | 10µM | ? | ?
COc1cccc(-c2nc(CCl)cs2)c1OC | – | – | – | ? | – | 50.1µM
COc1cccc(OCCCCN2CC(C)OC(C)C2)c1 (stereo unspecified) | – | ? | – | ? | – | 6.31µM
CCOC(=O)C1CCN(Cc2cc(C(C)C)c(O)c(C(C)C)c2)CC1 | – | – | – | – | – | –
CN(c1ccccc1)S(=O)(=O)c1ccc(C(=O)OCC(=O)NCc2ccco2)cc1 | – | – | – | ? | – | ?
O=C(Cn1ncc2c(=O)oc3ccccc3c21)Nc1cc(F)ccc1F | – | – | · | – | · | –
O=C1CCc2nc3ccccc3c(=O)n2N1 | – | – | – | 56.2µM | – | ?
CC1CCCCN1S(=O)(=O)c1ccc(C(=O)Nc2nnc(-c3ccccn3)o2)cc1 (stereo unspecified) | – | – | – | · | – | –
COc1ccccc1C(=O)N1CCN(c2cccc(C(F)(F)F)c2)CC1 | – | – | – | – | – | –
CCOC(=O)c1cnc2ccccc2c1Nc1ccc(N2CCOCC2)cc1 | · | – | · | ? | · | ?
C=CCNc1nc(-c2ccc(OC)cc2OC)cs1 | – | – | – | 56µM | – | ?
CCN1CCN(c2cc(C)c3cc(NC(=O)/C=C/c4cccc(Cl)c4)ccc3n2)CC1 | – | – | · | ? | · | 32µM
N#Cc1c(-n2cccc2/C=N/O)sc2c1CCCC2 | – | ? | – | 44.7µM | – | 44.7µM
CCn1c2ccc(C)cc2c2nc3cc(C(=O)O)ccc3nc21 | – | – | -69 | – | -66 | –
CCOc1ccccc1NC(=O)C(=O)NCCc1sc2nc(-c3ccc(OC)cc3)nn2c1C | – | – | · | – | · | –
SMILES | TDP1 inh | HP1b chromo inh | Six1-Eya2 inh | BAZ2B block | CtBP-E1A inh | JMJD2A Tudor inh
CCOc1ccc(C(=O)OCc2cc(=O)n3cc(C)sc3n2)cc1 | – | – | · | – | · | –
CCN(CC)CCCNC(=O)C(C)n1nc(C)n2c(cc3occc32)c1=O (stereo unspecified) | – | – | · | – | · | –
CCN1C(C)=C(C(=O)OC)C(c2ccccc2)N2C(=O)[C@](O)(C(=O)OC)CC(C(C)=O)=C12 (stereo partly specified) | –[21 µM] | · | · | · | · | ·
CC/C=C\C/C=C\C/C=C\C/C=C\C/C=C\C/C=C\CCC(=O)NCCCC(=O)O | – | · | · | · | · | ·
CCOC(=O)N1CCc2c(sc(NCc3ccc(OCC)cc3)c2C(=O)Nc2ccc(OC)cc2OC)C1 | – | – | · | – | · | ?
O=C(NCCCn1ccnc1)C1CCCN(S(=O)(=O)c2ccc(F)cc2)C1 (stereo unspecified) | – | – | – | – | – | 13µM

Compound activity (PubChem BioAssay)
